Hits are enriched below; roughly 4% of the tested compounds scored in any of these assays.
Mtb bLac sens: beta-lactam sensitization of Mtb H37Rv; M. tuberculosis H37Rv growth with meropenem, percent inhibition; inhibition, % at 25 µM; 0.27% of 330,000 active; call rule not given here;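 also: growth measured after seven days incubation then overnight dye step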
RecA intein inh: inhibitors of M. tuberculosis RecA intein splicing | inhibition, % (test concentration not listed) | cell-free RecA intein splicing, fluorescence | 0.75% of 290,000 active | AID 2221 | P9WHJ3; in the data active = inhibition above about 30%
Mtb FBA inh: inhibitors of M. tuberculosis fructose-bisphosphate aldolase; 2.3% of 360,000 active; AID 588726; P9WQA3; inhibition, % at 1 µM; purified M. tuberculosis FBA, fluorescence read-out; in the data active = inhibition above about 27%
Target sequence (P9WQA3 whole entry, looked up): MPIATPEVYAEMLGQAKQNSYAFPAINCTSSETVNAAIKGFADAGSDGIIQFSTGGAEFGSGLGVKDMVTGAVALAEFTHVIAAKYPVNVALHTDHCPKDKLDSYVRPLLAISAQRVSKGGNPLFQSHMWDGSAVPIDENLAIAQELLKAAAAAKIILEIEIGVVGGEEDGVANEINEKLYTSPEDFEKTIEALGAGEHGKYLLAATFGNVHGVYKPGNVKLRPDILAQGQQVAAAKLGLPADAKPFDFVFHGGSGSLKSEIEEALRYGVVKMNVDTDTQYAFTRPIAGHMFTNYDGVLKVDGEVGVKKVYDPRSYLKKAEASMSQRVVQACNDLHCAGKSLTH
Rv3671c inh: inhibits the M. tuberculosis serine protease Rv3671c; P9WHR9; inhibition, % at 5.96 µM; 0.048% of 320,000 active; AID 2606; in the data active = inhibition above about 38%;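 also: extracellular domain of Rv3671c used as enzyme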
GDH-TPI inh: counter-screen for M. tuberculosis FBA inhibitors: GDH-TPI coupled enzymes | GDH-TPI coupled enzyme counterscreen, NADH absorbance | inhibition, % at 4.8 µM | 1.2% of 360,000 active | AID 588335; in the data active = inhibition above about 30%
Mtb UGM inh: Mtb UDP-galactopyranose mutase inhibition. inhibition, % at 10 µM. purified UGM, fluorescence polarization probe displacement. 0.06% of 320,000 active. P9WIQ1; in the data active = inhibition above about 10%, passing the limit was not always enough
Numbers stand for hits; n = inactive; x = no result shown; + = active, no number.

SMILES	Mtb bLac sens	RecA intein inh	Mtb FBA inh	Rv3671c inh	GDH-TPI inh	Mtb UGM inh
COc1ccccc1CC(=O)Nc1ccc(S(=O)(=O)N2CC(C)CC(C)C2)cc1 (stereo unspecified)	n	x	n	n	n	n
Cc1ccc2c(c1)[nH]c1c(=O)n(CCN3CCCCC3)cnc12	n	n	n	n	n	n
COc1cc(C(C)=O)ccc1Oc1cc(NN2CCCCC2)c([N+](=O)[O-])cc1[N+](=O)[O-]	n	n	n	n	n	n
CC(=O)N1c2ccccc2NC2=C(C(=O)CCC2)C1c1cccnc1 (stereo unspecified)	n	n	n	n	n	n
COc1ccc(OC)c(-c2nnc3n2N=C(c2ccc(OC)c(OC)c2)CS3)c1	n	x	n	n	34	n
COC(=O)c1sc(NC(=O)c2ccco2)c(C#N)c1C	n	n	n	n	n	n
Cc1cccc(C)c1-n1cccc1/C=C1/C(=N)N2C(=NC1=O)SN=C2S(C)(=O)=O	n	n	n	n	32	n
CN(C(=O)CN1C(=O)/C(=C/c2ccccc2F)SC1=S)C1CCS(=O)(=O)C1 (stereo unspecified)	n	n	n	n	n	n
c1ccc2c(-c3nc4ncccc4o3)cccc2c1	n	n	+	n	n	n
CCOC(=O)N/N=C/c1cc(OC)c(O)c(OC)c1	n	n	n	n	n	n
CC(C)(CNC(=O)c1ccccc1NS(C)(=O)=O)N1CCCCC1	n	n	n	n	n	n
O=C(c1ccncc1)c1ccc(NS(=O)(=O)c2ccc(Br)s2)cc1	n	n	n	n	39	n
COc1ccc(CSc2nc(C)[nH]c2[N+](=O)[O-])cc1[N+](=O)[O-]	n	n	n	n	42	n
Cc1cc(-c2ccccc2)[nH]c(=O)c1S(=O)(=O)c1ccccc1	n	n	107	n	n	n
CC(=O)C1=C(O)C(=O)N(c2ccc(S(=O)(=O)Nc3nccs3)cc2)C1c1ccc([N+](=O)[O-])cc1 (stereo unspecified)	n	n	n	n	n	n
O=C(Nc1ccc(C(=O)N2CCCC2)cc1)c1cc(F)c(F)cc1Cl	x	x	n	x	n	x
CC1=NN(c2cccc([N+](=O)[O-])c2)C(=O)C1	n	84	n	n	n	n
O=C(N/N=C/c1cccc(O)c1)c1ccccc1O	n	n	n	n	n	n
N=c1c(C(=O)NCCc2ccccc2)cc2c(=O)n3ccccc3nc2n1CC1CCCO1 (stereo unspecified)	n	n	+	n	n	n
COc1cc2c(cc1OC)C(CCc1ccccc1)=NCC2	n	n	158	n	n	n
CC1=CC(C)C(=O)N(C)C(C)=C1 (stereo unspecified)	x	x	n	x	n	x
CC(=NC1CC1)C1=C(O)c2ccccc2C1=O	n	n	n	n	37.6	n
O=C(Cc1ccc(Cl)cc1)NCCc1c[nH]c2ccccc12	n	n	n	n	n	n
Cc1nc2nc(Cc3ccccc3)[nH]n2c(=O)c1Cc1ccccc1	n	x	n	n	n	n
O=C(/C=C/c1cccs1)Nc1cccc(NC(=O)/C=C/c2cccs2)n1	n	n	n	n	57.0	x
SMILES	Mtb bLac sens	RecA intein inh	Mtb FBA inh	Rv3671c inh	GDH-TPI inh	Mtb UGM inh
CN1CCc2nc(SCC(=O)Nc3ccc(F)cc3)c(C#N)cc2C1	n	33	x	n	x	n
O=[N+]([O-])c1ccc(N2CCSCC2)cc1	n	n	n	n	71.5	n
N#Cc1c(-c2ccco2)cc(-c2cccnc2)nc1N	n	n	181	n	n	n
O=C(O)C1CCc2sc3[nH]c(=S)n(-c4ccccc4)c(=O)c3c21 (stereo unspecified)	n	n	n	n	34	n
CCOC(=O)c1cc(C(=O)OCC)c2ccccn2c1=O	n	n	+	n	n	n
N#Cc1c(-c2cccnc2)cc(-c2ccccc2)nc1N	n	n	+	n	n	n
Cc1ccc(S(=O)(=O)Nc2ccccc2C(=O)N2CCCCC2C)c(C)c1NS(C)(=O)=O (stereo unspecified)	n	x	n	n	n	n
CCN(CC)C(=O)c1sc2[nH]c(=S)n(-c3ccccc3)c(=O)c2c1C	n	n	n	n	33	n
CCNc1nc(C)c(CN(C(C)=O)c2ccccc2)nc1C#N	n	n	126	n	n	n
COc1ccc(N(CC(=O)Nc2ccccc2OC)S(=O)(=O)c2ccc(NC(C)=O)cc2)cc1	n	n	n	n	31	n
CC(C)CC(=O)Nc1nnc(S(=O)(=O)N2CCc3ccccc32)s1	n	n	n	n	n	n
Clc1ccccc1-c1nnc(-c2cccnc2)o1	n	n	n	n	n	n
COc1ccc(-c2cn(Cc3ccc(C)cc3)nn2)cc1	n	n	n	n	n	n
COCCNC(=O)c1ccc2c3n(nc2c1)-c1ccc(C)cc1CO3	n	n	48.8	n	n	n
O=[N+]([O-])c1ccc(N2CCOCC2)c2ccncc12	n	30	n	n	n	n
C=CC[C@H](CC(=O)N[C@H](CO)Cc1ccccc1)C(=O)N[C@H](COC(=O)[C@@H](CC=C)CC(=O)OC(C)(C)C)Cc1c[nH]c2ccccc12	n	x	n	n	n	n
COc1ccc(OCc2nnc(SC(C)C(=O)Nc3ccc(N4CCOCC4)cc3)n2C)cc1 (stereo unspecified)	x	x	n	x	n	x
C=CCNC(=S)N/N=C/c1cn(C)c2ccccc12	n	n	n	n	32.2	n
O=C1c2ccccc2NC(c2cccc(O)c2)N1NS(=O)(=O)c1ccccc1 (stereo unspecified)	n	n	n	n	n	n
O=C(NCc1cccnc1)/C(=C/c1ccc(-c2cccc(C(F)(F)F)c2)o1)NC(=O)c1ccccc1	n	n	n	n	33	n
NC(=O)CN1C(=O)C(O)(CC(=O)/C=C\C=C\c2ccccc2)c2ccccc21 (stereo unspecified)	n	n	n	n	34	x
COc1ccc2cc(CN(CC3CCCO3)S(=O)(=O)c3ccccc3Cl)c(=O)[nH]c2c1 (stereo unspecified)	n	n	n	n	32	n
O=C(CCl)N1N=C(c2ccco2)CC1c1ccco1 (stereo unspecified)	n	54	n	n	n	n
O=C(CSc1nc(-c2ccco2)cc(C(F)(F)F)n1)NCC1CCCO1 (stereo unspecified)	n	n	n	n	31.4	n
N#Cc1nc(-c2ccco2)oc1N1CCCC1	n	n	189	n	n	n
SMILES	Mtb bLac sens	RecA intein inh	Mtb FBA inh	Rv3671c inh	GDH-TPI inh	Mtb UGM inh
c1coc(C2=NC(c3ccco3)C(c3ccco3)N2)c1 (stereo unspecified)	x	x	49	x	n	x
COc1ccc(C(=O)c2cnc(/N=C/N(C)C)s2)cc1	n	n	n	n	33	n
OC(c1ccc(Cl)c(Cl)c1)c1ncc(-c2ccccc2Cl)[nH]1 (stereo unspecified)	x	x	n	x	n	x
N#Cc1ccc(C(=O)N/N=C/c2cn(CC(=O)O)c3ccccc23)c(F)c1	n	n	n	n	36	n
COc1cccc(CNn2c(-c3cccc(C)c3)nc3ccccc3c2=O)c1O	n	n	n	n	n	n
O=C(CCSc1nc(-c2ccco2)cc(C(F)(F)F)n1)NCC1CCCO1 (stereo unspecified)	n	n	n	n	32.9	n
COc1ccc(-c2nc(-c3cccs3)c(-c3cccs3)[nH]2)cc1OC	n	n	n	n	n	n
COc1ccc(/C=N/NC(=O)c2nnn(-c3nonc3N)c2-c2cccs2)cc1OC	n	n	n	n	69	n
CC(=O)N1CCN(Cc2cc(=O)oc3ccc4ccccc4c23)CC1	x	x	n	x	x	x
